In PubChem BioAssay (NCI):
“And” between values parts separate entries of the source, which are not always exact repeats. Equal entries are not always repeated. About 83,000 compounds went through this panel and 20% of them were active in at least one assay; those are over-represented in the sample as a whole.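 Method: cells in 96-well plates; compound added at one concentration; 48 h incubation; percent growth measured; values under 10 scored active.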 A number with no mark means an inactive call. The source made the active and inactive calls.

These molecules were tested on MDA-MB-468 breast (assay: NCI-60 one-dose screen, 48 h (100 = growth as untreated, 0 = no growth, -100 = all killed)). Settings: 10 µM unless noted.
`CC(=O)Oc1c(C)c(OC(C)=O)c2c(c1C(C)=O)OC1CC(=O)C(C(C)=O)=C(O)C21C` (stereo not given) gave a growth of 90.1%.
With `CCCCCCCCCCCC(=O)NC(C)(C)C(=O)N1CCCC1C(=O)NC(C)(C)C(=O)NC(C)(C)C(=O)N1CCCC1C(=O)NC(C)(C)C(=O)NC(C)(C)C(=O)N1CCCC1C(=O)NC(C)C(=O)NCCC(=O)NC(C)C(=O)NC(C)(C)C(=O)NC(C)(C)C(=O)NC(C)(C)C(=O)NCCC(=O)NC(C)(C)C(=O)NC(C)(C)C(=O)NC(C)(C)C(=O)NC(C)C(=O)NCCC(=O)O` (stereo not given) the growth was -88.5% (active).
In the case of `C=C1C(=O)O[C@H]2[C@H]1CC/C(COC(=O)CCCCCC(=O)OC/C1=C/CC[C@@]3(C)O[C@H]3[C@H]3OC(=O)C(=C)[C@@H]3CC1)=C\CC[C@@]1(C)O[C@@H]21`, the growth is reported as -33.4% (active).
`C[C@@H]1C[C@@H]([C@@H](CC2CC(=O)NC(=O)C2)OC(=O)CC(=O)c2ccccc2)C(=O)[C@@H](C)C1` gave a growth of 10.9%.
In the case of `Cc1ccc(N2CCN(C(=S)c3cccs3)CC2)cc1`, the growth is reported as 88.7%.
`Cc1cc(N(CCCNc2ccnc3cc(Cl)ccc23)Cc2ccco2)nc(N2CCOCC2)n1` showed a growth of 80.3%.
`CN1CCN(CCOc2ccc(-c3cnc4c(-c5ccc(F)cc5)cnn4c3)cc2)CC1` was tested, and the growth was 61.3%.
`COc1ccc(C(=O)CSc2nc3c(c(Nc4ccc(S(N)(=O)=O)cc4)n2)CCCC3)cc1` showed a growth of 108%.
`NC(=O)c1c(NC(=O)c2ccc3ccccc3c2)sc2c1CCC(=O)C2` showed a growth of 85.8%.
In the case of `CCOC(=O)c1c(C)nc2c(c1N)CC(=O)N2Cc1cc(OC)c(OC)c(OC)c1`, the growth is reported as -4.22% (active).
With `O=C(CCl)Oc1ccc(-c2ccccc2)c(Br)c1` the growth was 97.5%.
`COc1cc(NS(C)(=O)=O)ccc1Nc1c2ccccc2nc2c(C)cccc12` was tested, and the growth was -14.3% (active).
In the case of `CCN(CC)CCOc1ccc(C2=C(c3ccccc3)CCc3cc(OC)ccc32)cc1`, the growth is reported as -44.2% (active).
With `CC1CCCc2sc3nc(NNC(=O)c4cnccn4)n(-c4ccccc4)c(=O)c3c21` (stereo not given) the growth was -31.8% (active) and -42.9% (active).
Molecule `Cc1cc2c(cc1C)Nc1sc(NC(=O)CN3CCN(C)CC3)nc1C(=O)N2` has a growth of 105%.
In the case of `COc1ccc(/C=C(/C(=O)n2cnnn2)c2cc(OC)c(OC)c(OC)c2)cc1`, the growth is reported as 13.6%.
With `O=C(O)c1c[nH]c2ccccc2c1=O` the growth was 114%.
Work on `O=C(O)c1cc([N+](=O)[O-])ccc1Cl` yielded a growth of 109%.
With `CC(CN=Cc1ccccc1O)N=Cc1ccccc1O` (stereo not given) the growth was 115% and 98%.
In the case of `CC(=O)O[C@@H]1C(=O)N(c2cnccn2)[C@H]1c1ccccc1[N+](=O)[O-]`, the growth is reported as -4.17% (active).
Molecule `CCCCNC(=O)Oc1ccc(/C(=C(\C)c2ccc(Cl)cc2)c2ccc(OCCN3CCCCC3)cc2)cc1` has a growth of 62.9%.
With `CNCCCn1c2c(c3ccc(F)cc3c1=O)C(=O)c1cc(OC)cnc1-2` the growth was -47.6% (active).
Molecule `CC(C)NC(=O)OCC#CCOC(=O)NC(C)C` has a growth of 99.9%.
For `Cc1ccc(-c2nc([P+](c3ccccc3)(c3ccccc3)c3ccccc3)c(N3C[C@H]4C[C@H](C3)c3cccc(=O)n3C4)o2)cc1`, the growth was -9.01% (active).
`CCOC(=O)c1cnn(CC(O)CC)c1NC(=O)NCc1ccccc1C(F)(F)F` (stereo not given) gave a growth of 106%.
`O=CN1N=C(c2cccc(Nc3ccnc4cc(Cl)ccc34)c2)CC1c1ccc(Cl)cc1` (stereo not given) was tested, and the growth was -4.05% (active).
For `CCCCN1CCN(c2ccc3nc(-c4ccc5nc(-c6ccc(OCC)cc6)[nH]c5c4)[nH]c3c2)CC1`, the growth was 67.3%.
Molecule `COc1ccc(C2=C/C(=C\c3ccc(Cl)cc3)C(=O)N2/N=C/c2ccc(Cl)cc2)cc1` has a growth of 94.3%.
`Oc1cccc(CCc2ccc(Oc3cc(CCc4cccc(O)c4)cc(O)c3O)cc2)c1` was tested, and the growth was 82.5%.
In the case of `CC(=O)NCCN`, the growth is reported as 105%.
Work on `CC1(C)C2CC=C(/C=N/NC(=O)C3CCC(=O)N3)C1C2` (stereo not given) yielded a growth of 114%.
In the case of `COc1ccc(/C=C2\NC(=S)NC2=O)cc1`, the growth is reported as 102%.
`CCOC(=O)C(Nc1ccccc1)C(=O)OCC` was tested, and the growth was 104%.
Work on `CCCCCOC(=O)c1ccc(NC(=O)CNCC(C)C)cc1` yielded a growth of 102%.
`COc1ccccc1S(=O)(=O)Nc1ccc2c3c(cc(-c4cnn(C)c4)nc13)C(=O)N2C` showed a growth of 23.1%.
